# From PubChem
# Shiga inhibitor: inhibitors of Shiga toxin in Vero cells; Vero cells, Shiga toxin protein synthesis inhibition reporter; inhibition, % at 38.7 µM; 9.2% of 290,000 active; AID 2315; in the data active = inhibition mostly above about 28%, no sharp cut-off; inactive = mostly below about 43%
# Lassa entry inh: Lassa virus entry inhibition; Lassa virus pseudotype entry inhibition, cell reporter; Potency, µM (doses to about 37.9 µM), most hits filed as inhibitors; 1.2% of 300,000 active; calls by dose curve; tested in HEK293 cells; note: nearly all actives have a fitted effect of over 50% in size
# CHX counter: counter-screen hit for Shiga toxin inhibitors, cycloheximide; max response, %; cell reporter, cycloheximide protein synthesis inhibition counterscreen; AID 2314; 12% of 300,000 active; in the data active = max response mostly above about 13%, no sharp cut-off; inactive = mostly below about 14%; note: read at 38.3 µM for the half of the compounds with a filed dose
# MARV entry inh: blocks Marburg virus binding to or entry into cells | Marburg virus pseudotyped entry inhibition, cell reporter | 1.8% of 300,000 active | Potency, µM (titrated, usually from 37.8 µM), actives largely listed as inhibitors; calls by dose curve; tested in HEK293 cells
# A number is an active result; 0 = inactive; ? = inconclusive; - = no result given; + = active, no number. A selection: hits, their analogues and other compounds. The true share with any hit is near 12%.
SMILES,Shiga inhibitor,Lassa entry inh,CHX counter,MARV entry inh
COCCn1c(C)cc(O)c(C(c2ccccc2)N2CCC(C)CC2)c1=O (centres undefined),-,0,-,-
Cc1ccc(Nc2cc(C)nc(-c3ccccc3)n2)cc1,91.0,0,41.9,0
COc1ccc(C(=O)Oc2cccc(/C=N/NC(N)=S)c2)cc1,51,0,16,?
O=C(N/N=C/c1cccs1)c1n[nH]c2c1CCCC2,0,2.24µM,0,?
COCCCNC(=O)/C=C/c1ccc(Cl)cc1Cl,54,?,17,0
Cc1nn(C)c(C(=O)N/N=C/c2cccnc2)c1Br,0,0,0,0
O=C(CN1CCN(c2ccccn2)CC1)Nc1ccccc1C(=O)Nc1ccccc1,-,?,-,0
CCCNC(=O)COC(=O)c1[nH]c(C)c(C(=O)OCC)c1C,0,0,0,0
C/C(=N\NC(N)=S)c1ccc(Cl)s1,0,0,0,0
Cc1ccc(Cn2cc(S(=O)(=O)c3ccc(C)cc3)c(=O)c3cc(F)c(N4CCCC4)cc32)cc1,-,0,-,-
COC(=O)c1ccccc1NC(=O)C1COc2ccccc2O1 (centres undefined),122,0,55,0
Cc1nc(-c2ccccc2Cl)sc1C(=O)/C=C/N(C)C,0,-,24,-
COc1ccc(-c2cc(C(=O)Nc3cc(OC)cc(C(=O)Nc4cccc(C(F)(F)F)c4)c3)[nH]n2)cc1,0,-,0,-
O=[N+]([O-])c1ccc(N=Cc2sc3ccccc3c2O)cc1,108.5,?,43.2,?
CCOC(=O)C1CCCN(C(=O)c2cc(-c3ccccc3)on2)C1 (centres undefined),79,0,42,0
NNc1ccc(Cl)c(C(=O)O)c1,96,-,36,-
O=c1[nH]c(=S)[nH]c(O)c1N=Nc1cc2c(cc1[N+](=O)[O-])OCO2,0,0,0,0
Clc1ccc2nnnc(-c3ccccc3)c2c1,97.8,10.3µM,52.1,6.51µM
O=C(Cc1ccccc1)N/N=C/c1ccccc1F,58,-,0,-
O=C(Nc1nnc(C2CC2)s1)c1ccncc1,0,0,0,0
Cc1cc(C(=O)CSc2cccc[n+]2[O-])c(C)n1-c1ccc(OC(F)F)cc1,58.7,-,54.4,-
CC(C)(C)C1CCc2nc(NC(=O)COc3ccccc3[N+](=O)[O-])sc2C1 (centres undefined),-,0,-,0
O=C(Nc1nnc(C2CCCCC2)s1)c1ccco1,80.4,0,33.9,?
Oc1oc(-c2ccccc2)nc1/C=N/c1nccs1,+,0,33,0
COC(=O)c1c(C)oc(C)c1S(=O)(=O)NC(C)(C)C,0,0,0,0
SMILES,Shiga inhibitor,Lassa entry inh,CHX counter,MARV entry inh
CCC(C)NC(=O)CCn1c(=O)c2cccn2c2ccc(F)cc21 (centres undefined),0,?,0,0
Cc1ccc(C(=O)N2CCN(S(=O)(=O)c3ccccc3[N+](=O)[O-])C2)cc1,92,-,37,-
Cc1ccc(/C=C/C(=O)c2ccccc(=O)c2O)c(C)c1,30,?,0,?
Cc1occc1C(=O)NNC(=O)c1ccc(F)cc1,0,0,0,0
C/C(=N\NC(=O)c1n[nH]c2c1CCC2)c1cccs1,0,0,0,0
CC(C(=O)NCCC1=CCCCC1)c1ccc([N+](=O)[O-])cc1 (centres undefined),0,0,0,?
O=C(Nc1ncn[nH]1)c1ccc(S(=O)(=O)N2CCOCC2)cc1,0,-,0,-
CS(=O)(=O)N(CC(=O)Nc1ccc2c(c1)OCCO2)Cc1ccc(Cl)cc1,33.3,0,21.8,0
COc1ccc(-n2c(O)c(C=Nc3ccccc3)c3ccccc3c2=O)cc1,0,?,0,?
CC(=O)N1c2ccc(S(=O)(=O)N(C)CC(=O)NC(C)c3ccccc3)cc2CC1C (centres undefined),0,0,0,0
Cc1ccc(NC(=O)CCOc2ccccc2)c(C)c1,0,-,13,-
CC1(C)CC(=O)C=C(NC2=CC3OC(c4ccccc4)OCC3OC2=O)C1 (centres undefined),0,?,0,14µM
Cc1cc(C)n(C2CC(=O)N(c3ccc(Cl)c(Cl)c3)C2=O)n1 (centres undefined),0,0,0,0
Cc1ccc(CN(Cc2ccco2)C(=O)c2oc3ccc(C)cc3c2C)cc1,-,0,-,0
CCCCN1C(=S)NC[C@@H]1Cc1ccccc1,0,-,0,-
C=CCNC(=S)NC(=O)c1csc([N+](=O)[O-])c1,0,0,0,0
O=S(=O)(c1ccccc1)N1CCN(c2nnnn2-c2ccccc2)CC1,0,0,0,0
CC1CCN(CCCOc2ccc(Cl)cc2Br)CC1,73,0,26,?
Cc1cc(NC(=O)c2cc(CC(C)C)on2)no1,81,-,43,-
CC(=O)c1c(C)[nH]c(C(=O)Nc2nc(-c3ccccc3)c(C)s2)c1C,0,0,23,?
CC(=O)Nc1ccc(C(=O)Nc2ccc3c(c2)OCCO3)cc1,42.0,-,27.1,-
Cc1cc(C)cc(-n2c(C)nc3cc(C(=O)O)ccc32)c1,0,0,0,0
